The entries come from a sample that favours hits as a whole.
Cycloheximide cs – counter-screen hit for Shiga toxin inhibitors, cycloheximide; cell reporter, cycloheximide protein synthesis inhibition counterscreen; AID 2314; max response, %; hit rate 12% among 300,000; in the data active = max response mostly above about 13%, no sharp cut-off; inactive = mostly below about 14%; also: read at 38.3 µM for the half of the compounds with a filed dose; 0% is about no effect
Shiga toxin inh – inhibitors of Shiga toxin in Vero cells; Vero cells, Shiga toxin protein synthesis inhibition reporter; inhibition, % at 38.7 µM; hit rate 9.2% among 290,000; AID 2315; in the data active = inhibition mostly above about 28%, no sharp cut-off; inactive = mostly below about 43%; also: 0% is about no effect
LmPK inhibitor – inhibitors of Leishmania mexicana pyruvate kinase. Q27686. purified LmPK, Kinase-Glo ATP luminescence, 1 h. Potency, µM (highest dose often 57.5 µM), inactives show at the highest dose activity change, negative = inhibition, usual class: inhibitors. hit rate 0.37% among 290,000. AID 1721; also: potency is read from the fitted curve at half-maximal effect; % is scaled to controls: 0 for no effect and ±100 for the full control effect
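Purified LmPK (0.1 nM) converted ADP (0.1 mM) to ATP with PEP (0.5 mM) in imidazole buffer pH 7.2 with KCl and MgCl2, 1 h at room temperature. ATP was read by Kinase-Glo luminescence; data normalized to uninhibited and no-enzyme controls.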
Giardia FBPA inh – blocks Giardia fructose-bisphosphate aldolase activity; purified Giardia FBPA; hit rate 0.71% among 290,000; Potency, µM (series often up to 59.6 µM), inactives show at the highest dose activity, negative = inhibition, actives largely listed as inhibitors; A8B2U2; also: potency is read from the fitted curve at half-maximal effect; % is scaled to controls: 0 for no effect and ±100 for the full control effect; nearly all actives have a fitted effect of over 55% in size
Target sequence (A8B2U2 whole entry, looked up): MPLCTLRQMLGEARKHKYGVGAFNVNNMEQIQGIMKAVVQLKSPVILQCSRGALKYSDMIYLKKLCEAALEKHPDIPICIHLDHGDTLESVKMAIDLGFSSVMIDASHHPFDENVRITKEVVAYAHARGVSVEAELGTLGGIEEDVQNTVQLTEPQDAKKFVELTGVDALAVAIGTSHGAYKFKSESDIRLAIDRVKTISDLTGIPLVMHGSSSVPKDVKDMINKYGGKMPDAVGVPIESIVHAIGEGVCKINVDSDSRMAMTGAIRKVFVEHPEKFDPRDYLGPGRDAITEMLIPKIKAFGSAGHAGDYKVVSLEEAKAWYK
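40 nM FBPA preincubated 10 min at RT with compound (up to 57.5 uM final), then substrate plus GAPDH/TPI/NAD/arsenate coupling and diaphorase/resazurin added. Fluorescence read after 20 min at RT, 525/598 nm.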
Tb PYK inh – inhibitors of Trypanosoma brucei pyruvate kinase. Potency, µM (titrated, usually from 76.8 µM), for inactives: at the highest dose activity, negative = inhibition, usual class: inhibitors. TbPYK enzyme, Kinase-Glo Plus ATP luminescence, 45 min. Q57TT1. hit rate 0.12% among 410,000; also: potency is read from the fitted curve at half-maximal effect; % is scaled to controls: 0 for no effect and ±100 for the full control effect; nearly all actives have a fitted effect of over 50% in size
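ADP (130 uM final) triggers the TbPYK reaction after compound addition; incubation is 45 min at room temperature. Kinase-Glo Plus is then added and luminescence imaged. Normalized data are fitted to concentration-effect curves.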
RE007 growth inh – less growth of the S. pombe RE007 Vpr strain; hit rate 0.21% among 360,000; S. pombe RE007 Vpr strain, BacTiter-Glo ATP luminescence, 24 h; Potency, µM (series often up to 92.2 µM), for the others: at the top dose activity change, negative = less growth, actives largely listed as inhibitors; AID 651644; active = well fitted falling curve with a large enough effect; inconclusive = small, poorly fitted or top-dose-only effect; inactive = no such curve, though single readings can be large or run the other way; also: potency is read from the fitted curve at half-maximal effect; % is scaled to controls: 0 for no effect and ±100 for the full control effect; nearly all actives have a fitted effect of over 50% in size
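Fission yeast RE007 carrying one integrated HIV-1 vpr copy, seeded at OD 0.01 in PMG+AL medium with 23 nL pinned compound. Grown 24 h at 30 degrees; viability read by BacTiter-Glo luminescence after 5 min.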
* = called active by the depositor; ? = inconclusive; · = no result given; [ ] = dose if it differs, or a comment. Unless noted, calls follow the shape of the dose curve; as a rule, active = well fitted curve in the direction sought with a large enough effect; inconclusive = small, poorly fitted or top-dose-only effect, or another doubt; inactive = no such curve, though single readings can be large; an effect the other way counts as inactive or inconclusive.

SMILES | Cycloheximide cs | Shiga toxin inh | LmPK inhibitor | Giardia FBPA inh | Tb PYK inh | RE007 growth inh
CCOC(=O)Cn1ccc(NC(=O)c2ccc3c(c2)OCO3)n1 | 31* | -10 | -5% | 8% | 3% | -6%
Cc1cc(OCC(=O)Nc2ccc(N3CCN(C)CC3)cc2)ccc1Cl | 38* | 77* | 3% | 3% | -5% | -4%
COc1ccnc(Oc2ccc(C)cc2)c1C#N | 37* | 121* | -1% | 5% | 1% | 9%
CCC(=O)NC(=S)Nc1ccc(NC(=O)c2ccco2)cc1 | 29* | 59* | -1% | 4% | 3% | -9%
C=CCN1C(=O)S/C(=C/c2ccsc2)C1=O | 37* | 62* | 0% | 0% | -5% | -18%
COc1cccc(CN(C)C(=O)Cc2c[nH]c3ccccc23)c1 | 20* | 23 | -8% | · | 1% | -6%
Cn1cc(S(=O)(=O)Nc2ccc3c(c2)OCCO3)cn1 | 44* | 103* | -4% | 0% | -4% | 7%
O=C(NC1CCCCC1)C(=S)NCc1ccccc1 | 21* | 83* | 0% | 2% | -9% | -13%
COc1ccc(Cc2nc3ccc(C(=O)NCCn4cccn4)cc3o2)cc1 | 2 | 5 | 8% | 1% | -12% | -8%
CCOC(=O)c1cccc(NC(=O)Nc2ccc3c(c2)N(C)C(=O)c2ccccc2S3)c1 | · | · | · | · | 4% | ·
O=C(COC(=O)C1CC1)Nc1ccc2c(c1)OCO2 | 36* | 52 | -16% | -3% | 0% | -12%
O=C(Nc1ccc(F)cc1)c1ccccc1NC(=O)C1CCCCC1C(=O)O (centres undefined) | · | · | · | · | -4% | -4%
Cc1ccc(C2CC(=O)N(Cc3ccc(F)cc3)c3c2c(C)nn3-c2nc(C)cc(C)n2)cc1 (centres undefined) | · | · | · | · | 2% | ·
CC(=O)N1CCN(CC(=O)Nc2cc(S(=O)(=O)N3CCOCC3)ccc2C)CC1 | -5 | -1 | -2% | 0% | 3% | 22%
CN(C)/C=N/c1nc2ccc3c(c2s1)CCCC3 | 36* | 87* | -3% | -15% | 7% | -14%
CC(C)c1ccc(NC(=O)CSC2=Nc3ccccc3C3=NC(CC(=O)NC4CCCCC4)C(=O)N23)cc1 (centres undefined) | · | · | · | · | 3% | ·
NC1=NC(=O)/C(=C/c2ccc(Br)cc2)S1 | 7 | · | 7% | -4% | 0% | -2%
O=C(N/N=C/c1cccnc1)c1ccc(Cl)c(Cl)c1 | · | · | · | · | -3% | -13%
CC1CN(CC(=O)Nc2nc3ccccc3s2)CC(C)O1 (centres undefined) | 12* | 57 | 0% | ? | 3% | -5%
CC1CC(C)CN(CCCNC(=O)c2ccc3nc(N4CCCCC4)sc3c2)C1 (centres undefined) | 17* | 15* | -5% | -9% | -4% | -10%
CCOc1ccc(C(=O)N2CCc3cc(OC)c(OC)cc3C2COc2ccc3c(C)cc(=O)oc3c2)cc1OCC (centres undefined) | · | · | · | · | 1% | ·
O=C(/C=C/Nc1ccccc1)c1ccccc1 | 27* | 29 | 7.9µM* | -4% | -22% | ?
O=C(Nc1cccc(-n2cnnn2)c1)c1cccs1 | 1 | -6 | -2% | -6% | -3% | -10%
O=[N+]([O-])c1ccccc1-c1ccc(C(=S)N2CCCCC2)o1 | 58* | 63* | -4% | ? | -6% | -18%
CC12CCC(C1)C(C)(C)C2=O (centres undefined) | · | · | · | · | -5% | ·
SMILES | Cycloheximide cs | Shiga toxin inh | LmPK inhibitor | Giardia FBPA inh | Tb PYK inh | RE007 growth inh
O=C(CCC(=O)N1CCOc2ccccc21)NCCc1ccccc1 | 8.3* | 12 | -2% | 1% | 2% | -1%
COc1cccc(C(=O)N2[C@H](COCc3ccccc3)C=CS2(=O)=O)c1 | · | · | · | · | -3% | -5%
CCCc1cc(C(=O)N/N=C/c2cccn2C)cs1 | 62* | 110* | -5% | · | -3% | -2%
Cc1nc(NC(=O)c2ccccc2O)sc1C | 18* | 41 | -5% | -20% | -11% | -9%
N#Cc1c(-c2ccccc2)cc(-c2ccc3c(c2)OCO3)[nH]c1=O | · | · | · | · | 0% | 23%
Cc1cccc2c(=O)c(C(=O)NCc3cccs3)c[nH]c12 | · | · | · | · | -7% | 0%
S=c1[nH]nc(CSc2nc3ccccc3s2)o1 | 3 | -3 | -1% | 21% | -31% | 1%
CC1CCN(c2ccc(C(=O)O)cc2N)CC1 | 25* | -14 | -9% | -10% | -4% | 5%
CCOC(=O)N1CCC2(CC1)OC(=O)C(C)=C2C(=O)NCc1cccc(F)c1 | · | · | · | · | -1%[15.4 µM] | ·
CC(=O)Oc1ccc(C(=O)Nc2ccc3c(c2)OCCO3)cc1 | 26* | · | ? | -4% | -5% | -8%
O=C(N/N=C/c1ccc(OCc2ccccc2)cc1)c1ccncc1 | 13* | 81 | -1% | 0% | 1% | -6%
CC(C)CCOc1ccc(C(=O)O)cc1 | 12 | -4 | -8% | 22% | -2% | -2%
O=C(CCc1ccccc1)N(Cc1cccnc1)c1nc2c(F)cc(F)cc2s1 | · | · | · | · | 8%[15.4 µM] | ·
N[C@H]1CN(c2c(F)cc3c(=O)c(C(=O)O)cn(C4C[C@@H]4F)c3c2Cl)CC12CC2 (some centres undefined) | · | · | · | · | -4% | ·
O=C(N/N=C/c1ccc(O)cc1)/C(=C/c1ccccc1)CCO | 14* | 20 | 0% | 1% | -9% | 4%
Cc1ccc(S(=O)(=O)N/N=C\c2ccc3c(c2)OCO3)cc1C | 5 | -15 | 0% | · | -13% | 2%
N#C/C(=C/c1ccc(O)c(O)c1)C(=O)NCc1ccc(Cl)cc1 | 5 | -8 | 0% | ? | 1% | -4%
CCOC(=O)c1sc2ccccc2c1S(=O)(=O)N1CCN(c2cc(C)ccc2C)CC1 | · | · | · | · | -10% | ·
COCCCn1c(SCC(=O)OC2CCCCC2)nnc1-c1ccco1 | 17* | 19 | 4% | 4%[12.9 µM] | -5% | -23%
CCOC(=O)c1cnn(-c2ncnc3c2oc2ccccc23)c1N | 16* | 68 | -10% | 2% | -3% | -16%
C[C@@H](NC(=O)C(=O)c1c[nH]c2ccccc12)c1ccccc1 | · | · | · | · | 3% | -8%
Cc1ccc(-c2nc3cc(C(C)C)ccc3o2)cc1NC(=O)c1cc([N+](=O)[O-])ccc1N1CCOCC1 | · | · | · | · | -4% | ·

Assay outcomes: PubChem, National Center for Advancing Translational Sciences (NCATS)
